{
  "source": "the supplement of paper PMC10338343",
  "note": "± gives the standard deviation.",
  "data": [
    {"tested_on": "MILI (PIWIL2) piRISC loaded with piRNA #1 (26 nt)", "experiment": "pre-steady-state target cleavage rate (min^-1); guide: piRNA #1 5'p-UGAGGUAGUAGGUUGUAUAGUAUCCA; MIWI and MILI are mouse PIWI proteins and EfPiwi is from a freshwater sponge; tags in brackets are library labels; higher = faster piRNA-guided slicing of the target", "conditions": "auxiliary factor: 500 nM mouse GTSF1", "outline": "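Using HEPES–potassium acetate buffer at 33 °C, 1 nM active affinity-purified piRISC with a single synthetic guide was mixed with 0.1 nM transcribed, DNA-blocked target RNA library for 0–8 or 0–960 min, with or without 500 nM GTSF1 partner protein. Uncleaved targets were sequenced and normalised to depth and to weakly complementary targets, and three trials were pooled with k3 capped at 0.0001 min^-1. A burst-and-steady-state fit gave the pre-steady-state cleavage rate.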", "values": [
      {"sequence": "GGAGACCUUACUAUAGAACCUACUACCUGA", "pre-steady-state target cleavage rate": "0.0254 ± 0.0086"},
      {"sequence": "GGAGACCUAUCUAUACAACCUACGACCUCA", "pre-steady-state target cleavage rate": "0.0973 ± 0.013"},
      {"sequence": "GGAGACCAUACUAUUCAACCUAGUACCUCA", "pre-steady-state target cleavage rate": "0.0559 ± 0.011"},
      {"sequence": "GGAGACCUAACUAUACAACCUACAACCUCA", "pre-steady-state target cleavage rate": "0.108 ± 0.026"},
      {"sequence": "GGAGACCUAUGAUUACAACCUACGACCUCA", "pre-steady-state target cleavage rate": "0.00452 ± 0.0036"},
      {"sequence": "GGAGACCUAUGUAUACAAGCUACUUCCUCA", "pre-steady-state target cleavage rate": "0.101 ± 0.013"},
      {"sequence": "GGAGACCUUUCUAUACUACCUACUACCUCA", "pre-steady-state target cleavage rate": "0.0739 ± 0.011"},
      {"sequence": "GGAGAGGAUUCUAUACAACCUACUUCCUCA", "pre-steady-state target cleavage rate": "0.00504 ± 0.0027"},
      {"sequence": "GGAGACCUAUGAUUACAACCUACUAGCUCA", "pre-steady-state target cleavage rate": "0.00322 ± 0.0026"},
      {"sequence": "GGAGACCUAUGAUAUGUUCGUACUACCUGA", "pre-steady-state target cleavage rate": "< 0.0001"},
      {"sequence": "GGAGACCUUACAAUACAACCUAGUACCUCA", "pre-steady-state target cleavage rate": "0.043 ± 0.013"},
      {"sequence": "GGAGACCAUACUAUAGAUCCUACUACCUCA", "pre-steady-state target cleavage rate": "0.229 ± 0.026"},
      {"sequence": "GGAGUGGAUACUAUACAAGGAACUACCUCA", "pre-steady-state target cleavage rate": "0.00353 ± 0.0018"},
      {"sequence": "GGAGACCUAUGAUAUGUUGCUACUACCUCCA", "pre-steady-state target cleavage rate": "< 0.0001"},
      {"sequence": "GGAGACCUUACUAUACAACGUACUACCACA", "pre-steady-state target cleavage rate": "0.0216 ± 0.0046"},
      {"sequence": "GGAGACCUAUGUAUACAACCUACGUACCUCA", "pre-steady-state target cleavage rate": "0.0295 ± 0.0083"},
      {"sequence": "GGAGACCAUACUUUACAACCUACUACGUCA", "pre-steady-state target cleavage rate": "0.0972 ± 0.016"}
    ]}
  ]
}
